# Data from PubChem BioAssay AID687020 (Broad Institute, 2013).
# In all, about 1,400 compounds went through this assay and about 100 (7.1%) were called active. How the calls were made is not given here. The list is a sample of the results. Results with a measured potency or affinity are listed apart.
# Assay: Vero cell toxicity, dose response, cytotoxicity control, plate reader, cherry-pick samples (AID 687020);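 further: compounds incubated with cells for three days before luminescence read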
# Conditions: Vero cells toxicity; series mostly up to 19.5 µM; activity change, negative = toxicity: at the top concentration
row,SMILES,"activity change, negative = toxicity"
1,COc1ccc(-c2cnc3n2CCCCC3)cc1,-10.8% (inactive)
2,CC(=O)N1CCN(C(=O)COC(=O)COc2c(C)cc(C)cc2C)CC1,-0.176% (inactive)
3,Cc1ccc(S(=O)(=O)N2CCOCC2)cc1NC(=O)CN(C)CC(=O)Nc1cccc(F)c1,-8.86% (inactive)
4,COc1cccc(NC(=O)CN(C)C(=O)Cc2ccc3c(c2)OCCO3)c1,-3.6% (inactive)
5,COC(=O)c1cn(C(=O)c2ccc(OC)c(OC)c2)c2ccccc12,-6.84% (inactive)
6,COc1ccc(COC(=O)C2=C(C)NC(=O)NC2c2ccccc2F)cc1 (configuration not stated),-12.5% (inactive)
7,CCN(CC)C(=O)C1CCN(Cc2ccc(OCc3ccccc3)cc2)CC1,-30.8% (inactive)
8,N#CC[C@H](c1ccccc1)N1CCN(Cc2ccccc2)CCC1=O,-10% (inactive)
9,CC(C)C[C@@H](COc1ccccc1)N1CCN(CCc2ccccc2)CCC1=O,-23.9% (inactive)
10,CCCN1CCC(=O)N([C@H](CSc2ccccc2)Cc2ccccc2)CC1,-25.2% (inactive)
11,Cc1noc(C)c1NC(=O)Nc1ccc2c(c1)CC(=O)N([C@@H](C)CO)C[C@H](C)[C@@H](CN(C)C(=O)Nc1ccccc1)O2,6.21% (inactive)
12,CCOc1ccc2[nH]cc(S(=O)(=O)c3ccc(C)cc3)c(=O)c2c1,-24.2% (inactive)
13,COc1ccc(NC(=O)c2cc3ccccc3cc2O)cc1,6.74% (inactive)
14,O=C(Oc1ccccc1)c1ccccc1C(=O)Oc1ccccc1,-7.5% (inactive)
15,COc1ccc(N2CCN(CC(O)COc3ccc(F)cc3)CC2)cc1 (configuration not stated),-1.99% (inactive)
16,Clc1cc(Br)ccc1OCCOCCN1CCCC1,-12.9% (inactive)
17,Clc1cc(Br)ccc1OCCCn1ccnc1,-4.92% (inactive)
18,N#CCc1ccc(NC(=O)c2cc(S(=O)(=O)N3CCOCC3)ccc2Cl)cc1,4.07% (inactive)
19,COc1ccc(-c2cc(N3C(=O)Nc4ccccc4N3O)n[nH]2)cc1OC,-3.7% (inactive)
20,CCNC(=O)N(C)C[C@H]1N[C@@](CC)(C(=O)OC)[C@H]2C(=O)N(Cc3ccccc3)C(=O)[C@@H]12,3.78% (inactive)
21,Cc1ccccc1N1Cc2ccccc2C1=O,-17.1% (inactive)

row,SMILES,"activity change, negative = toxicity"
1,CN1CCN(S(=O)(=O)c2cccs2)CC1,-29.2% (inactive)
2,O=C(NCc1ccc(Cl)c(Cl)c1)c1cc(C2CCCCN2C(=O)OCCF)on1 (configuration not stated),-31.1% (inactive)
3,COC(=O)N1CCCCC1c1cc(C(=O)Nc2ccccc2Cl)no1 (configuration not stated),-0.256% (inactive)
4,Cc1ccc(F)cc1C(=O)N1CCCCC1c1cc(C(=O)NC(C)C)no1 (configuration not stated),-4.27% (inactive)
5,COc1ccc(S(=O)(=O)N2CCCCC2c2cc(C(=O)Nc3ccccc3)no2)cc1 (configuration not stated),-19.9% (inactive)
6,Cc1ccc(NC(=O)C2CCN(S(C)(=O)=O)CC2)cc1Cl,-5.63% (inactive)
7,C[C@H](NC(=O)[C@H]1[C@H](CO)[C@H]2Cn3c(cccc3=O)[C@@H]1N2Cc1cccnc1)c1ccccc1,-1.47% [at 21 µM] (inactive)
8,CC(C)(C(=O)N1CCC1(C)C(=O)Nc1ccccc1Br)c1ccccc1 (configuration not stated),-3.5% (inactive)
9,Cc1c(C(=O)NCc2ccc(C#N)cc2)sc(=O)n1Cc1ccccn1,-13.9% (inactive)
10,COc1ccc2oc(C(=O)OC(C)C(=O)N3CCC(C)CC3)c(C)c2c1 (configuration not stated),0.402% (inactive)
11,Cc1ccc2oc(C(=O)N(Cc3ccncc3)CC3CCCO3)c(C)c2c1 (configuration not stated),-16.3% (inactive)
12,Cc1ccc(S(=O)(=O)Nc2ccc(O)c3ncccc23)cc1,-6.4% (inactive)
13,COCCNC(=O)C1CCC(CNS(=O)(=O)c2ccc(F)cc2)CC1 (configuration not stated),-5.15% (inactive)
14,CCCC(=O)Nc1ccc2nn(-c3ccc(OC)cc3)nc2c1,-10.6% (inactive)
15,COc1cc(C(=O)OCCCN2CCOCC2)cc(OC)c1OC,-18.3% (inactive)
16,CCN(CC)S(=O)(=O)c1cccc(C(=O)NCC2(N3CCOCC3)CCCCC2)c1,-17.2% (inactive)
17,CC(C)C[C@@H](CN1C(=O)C(=O)NC[C@@H]1CC(C)C)NC(=O)Cc1ccccc1,4.94% (inactive)
18,CCNC(=O)C[C@H]1CC[C@H]2[C@@H](COC[C@H](O)CN2Cc2ccc(Cl)c(Cl)c2)O1,-2.49% (inactive)
19,C=Cc1ccc(Cn2c(C)c(C(=O)NCc3cccc(C(F)(F)F)c3)sc2=O)cc1,-26.8% (inactive)
20,Cc1cccc(C)c1NC(=O)C1(C)CSCC(=O)N1Cc1cccc(C(F)(F)F)c1 (configuration not stated),-8.41% (inactive)
21,CC(=O)Nc1ccc(OCCCN2CCC(C(O)(c3ccccc3)c3ccccc3)CC2)cc1,10.1% (inactive)

row,SMILES,"activity change, negative = toxicity"
1,O=C(Nc1ccc(F)cc1)C1CCCN(S(=O)(=O)c2ccc3[nH]c(=O)ccc3c2)C1 (configuration not stated),-8.71% (inactive)
2,Cc1ccc(NC(=O)CN2CCC(NC(=O)c3cccc(F)c3)CC2)cc1C,-3.05% (inactive)
3,Cc1ccc(NC(=O)C2(c3cccs3)CCOCC2)cc1C,-2.5% (inactive)
4,Nc1nc2c(ncn2[C@@H]2O[C@H](CNCc3ccc(F)c(N4CCOCC4)c3)[C@@H](O)[C@H]2O)c(=O)[nH]1,2.14% (inactive)
5,CC1(c2nnnn2Cc2ccccc2)CCC(=O)N1CCCn1ccnc1 (configuration not stated),-8.16% (inactive)
6,COc1ccc(NC(=O)CN(C)C(=O)CC2CCCC2)cc1,0.376% (inactive)
7,COC(=O)c1c(-c2ccc(OC)cc2)sc2cc3c(cc12)OCO3,-14.3% (inactive)
8,CC1CCN(C(=O)COC(=O)CNC(=O)c2ccccc2F)CC1,0.091% (inactive)
9,Nc1sc(-c2ccccc2)cc1C(=O)NCCN1CCOCC1,0.888% (inactive)
10,COc1ccc(-c2nc(CN3CCC(C(=O)N4CCOCC4)CC3)c(C)o2)c(OC)c1,-7.68% (inactive)
11,O=C(NCC1CCCCC1)[C@H]1[C@H](CO)[C@H]2Cn3c(cccc3=O)[C@@H]1N2CCc1ccccc1,-0.486% (inactive)
12,O=C(c1cccnc1)N1CC2(C1)[C@H](c1ccccc1)[C@@H](CO)N2Cc1ccccc1,7.05% [at 21 µM] (inactive)
13,CN(C)CC#Cc1ccc([C@H]2[C@@H](CO)N(C(=O)C3CCC3)[C@H]2C#N)cc1,3.64% (inactive)
14,COC(=O)[C@H]1CN(C(=O)c2ccccc2)C(=O)N1,-14.5% (inactive)
15,COc1cc2cc(CCCOC(=O)CCCC(=O)O)oc(=O)c2cc1OC,-0.875% (inactive)
16,O=C(CCNC(=O)OCC1c2ccccc2-c2ccccc21)NOCc1ccccc1,-6.13% (inactive)
17,Cc1cccc(C)c1OCC(=O)NNC(=O)CCCn1c(=O)oc2ccccc21,-12.1% (inactive)
18,CC(=O)NCCC(=O)Nc1cc(S(=O)(=O)N2CCCCC2)ccc1N1CCN(C)CC1,-11.7% (inactive)
19,C[C@@H]1CCCCO[C@@H](CN(C)C(=O)Cc2ccccc2)[C@H](C)CN([C@H](C)CO)C(=O)c2cc(NS(=O)(=O)c3ccc(Cl)cc3)ccc2O1,1.92% (inactive)
20,CN(C)c1ccc2c(c1)[C@H]1C[C@@H](CC(=O)NCc3ccc(Oc4ccccc4)cc3)O[C@H](CO)[C@H]1O2,-2.12% (inactive)
